The whole screen tested about 5,500 compounds, of which about 2,000 (36%) were called active. Not shown: some 18% with an inconclusive outcome. No stated cut-off is given here; in the data, active means normalized growth mostly below about 0.91 (no sharp cut-off); inconclusive means no clear call, values can overlap the other calls; inactive means mostly above about 0.92. This is one part of the list.
Assay: chemical genetic growth profiling, strain panel (AID 1159580);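 further: tested at 20 µM; growth read once vehicle control cultures reached saturation at 30 °C; 1 = growth at the plate median or of vehicle wells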
Conditions: growth OD

Measured: normalized growth

Cc1cccc(C)c1NC(=O)C1CCCCN1C (configuration not stated)
inactive: S. cerevisiae deletion strains, locus YJR075W, strain HOC1, stronger effect = lower value 1 | S. cerevisiae deletion strains, locus YKL009W, strain mrt4, stronger effect = lower value 1.04 | S. cerevisiae deletion strains, locus YKL068W, stronger effect = lower value 0.999 | S. cerevisiae deletion strains, locus YKL085W, strain MDH1 (second series), stronger effect = lower value 1 | S. cerevisiae deletion strains, locus YKL085W, strain MDH1, stronger effect = lower value 1 | S. cerevisiae deletion strains, locus YKL160W, strain elf1, stronger effect = lower value 0.994 | S. cerevisiae deletion strains, locus YKL190W, strain CNB1, stronger effect = lower value 0.982 | S. cerevisiae deletion strains, locus YKR001C, strain vps1, stronger effect = lower value 1.01 | S. cerevisiae deletion strains, locus YKR026C, strain gcn3, stronger effect = lower value 0.979 | S. cerevisiae deletion strains, locus YKR091W, strain srl3, stronger effect = lower value 0.994 | S. cerevisiae deletion strains, locus YLL001W, strain dnm1, stronger effect = lower value 0.99 | S. cerevisiae deletion strains, locus YLL026W, stronger effect = lower value 0.991 | S. cerevisiae deletion strains, locus YLL041C, strain sdh2, stronger effect = lower value 1 | S. cerevisiae deletion strains, locus YLR027C, strain aat2, stronger effect = lower value 0.992 | S. cerevisiae deletion strains, locus YLR039C, strain RIC1, stronger effect = lower value 1.01 | S. cerevisiae deletion strains, locus YLR058C, strain SHM2, stronger effect = lower value 1 | S. cerevisiae deletion strains, locus YLR102C, strain apc9, stronger effect = lower value 1.02 | S. cerevisiae deletion strains, locus YLR113W, strain HOG1, stronger effect = lower value 1.01 | S. cerevisiae deletion strains, locus YLR221C, strain rsa3, stronger effect = lower value 0.996 | S. cerevisiae deletion strains, locus YLR258W, strain gsy2, stronger effect = lower value 0.991 | S. cerevisiae deletion strains, locus YLR262C, strain YPT6 (second series), stronger effect = lower value 0.986 | S. cerevisiae deletion strains, locus YLR262C, strain YPT6, stronger effect = lower value 0.996 | S. cerevisiae deletion strains, locus YLR268W, strain sec22, stronger effect = lower value 1.02 | S. cerevisiae deletion strains, locus YLR320W, strain mms22, stronger effect = lower value 0.976 | S. cerevisiae deletion strains, locus YLR330W, strain CHS5, stronger effect = lower value 1.01 | S. cerevisiae deletion strains, locus YLR342W, strain FKS1 (second series), stronger effect = lower value 1.03 | S. cerevisiae deletion strains, locus YLR342W, strain FKS1, stronger effect = lower value 0.992 | S. cerevisiae deletion strains, locus YLR357W, strain rsc2, stronger effect = lower value 0.972 | S. cerevisiae deletion strains, locus YLR370C, strain arc18, stronger effect = lower value 0.978 | S. cerevisiae deletion strains, locus YLR371W, strain rom2, stronger effect = lower value 1.02 | S. cerevisiae deletion strains, locus YLR384C, strain iki3, stronger effect = lower value 0.985 | S. cerevisiae deletion strains, locus YLR418C, strain cdc73, stronger effect = lower value 1.03 | S. cerevisiae deletion strains, locus YML016C, strain PPZ1, stronger effect = lower value 1 | S. cerevisiae deletion strains, locus YML032C, strain rad52, stronger effect = lower value 0.998 | S. cerevisiae deletion strains, locus YML120C, strain ndi1, stronger effect = lower value 0.987 | S. cerevisiae deletion strains, locus YML124C, strain tub3, stronger effect = lower value 1.02 | S. cerevisiae deletion strains, locus YMR058W, strain fet3, stronger effect = lower value 0.988 | S. cerevisiae deletion strains, locus YMR078C, strain ctf18, stronger effect = lower value 1.01 | S. cerevisiae deletion strains, locus YMR125W, strain sto1, stronger effect = lower value 0.98 | S. cerevisiae deletion strains, locus YMR129W, stronger effect = lower value 0.995 | S. cerevisiae deletion strains, locus YMR205C, strain PFK2, stronger effect = lower value 0.976 | S. cerevisiae deletion strains, locus YMR223W, strain ubp8, stronger effect = lower value 0.998 | S. cerevisiae deletion strains, locus YMR231W, strain pep5, stronger effect = lower value 0.985 | S. cerevisiae deletion strains, locus YMR263W, strain SAP30, stronger effect = lower value 0.997 | S. cerevisiae deletion strains, locus YMR307W, strain GAS1, stronger effect = lower value 0.985 | S. cerevisiae deletion strains, locus YNL067W, strain RPL9B, stronger effect = lower value 0.996 | S. cerevisiae deletion strains, locus YNL071W, strain lat1, stronger effect = lower value 0.989 | S. cerevisiae deletion strains, locus YNL128W, strain TEP1, stronger effect = lower value 1.01 | S. cerevisiae deletion strains, locus YNL153C, strain GIM3, stronger effect = lower value 1.01 | S. cerevisiae deletion strains, locus YNL183C, strain NPR1, stronger effect = lower value 0.963 | S. cerevisiae deletion strains, locus YNL209W, strain ssb2, stronger effect = lower value 0.987 | S. cerevisiae deletion strains, locus YNL233W, strain BNI4, stronger effect = lower value 1.01 | S. cerevisiae deletion strains, locus YNL248C, strain rpa49, stronger effect = lower value 0.976 | S. cerevisiae deletion strains, locus YNL250W, strain rad50, stronger effect = lower value 0.999 | S. cerevisiae deletion strains, locus YNL271C, strain bni1, stronger effect = lower value 1.01 | S. cerevisiae deletion strains, locus YNL298W, strain CLA4, stronger effect = lower value 1.01 | S. cerevisiae deletion strains, locus YNL307C, strain MCK1, stronger effect = lower value 1.02 | S. cerevisiae deletion strains, locus YNL322C, strain KRE1 (second series), stronger effect = lower value 0.966 | S. cerevisiae deletion strains, locus YNL322C, strain KRE1, stronger effect = lower value 1.01 | S. cerevisiae deletion strains, locus YNR049C, strain mso1, stronger effect = lower value 0.99 | S. cerevisiae deletion strains, locus YNR052C, strain pop2, stronger effect = lower value 1 | S. cerevisiae deletion strains, locus YOL006C, strain TOP1, stronger effect = lower value 1.02 | S. cerevisiae deletion strains, locus YOL012C, strain htz1 0.844 | S. cerevisiae deletion strains, locus YOL147C, strain pex11, stronger effect = lower value 1.01 | S. cerevisiae deletion strains, locus YOR001W, strain rrp6, stronger effect = lower value 0.974 | S. cerevisiae deletion strains, locus YOR061W, strain CKA2, stronger effect = lower value 1 | S. cerevisiae deletion strains, locus YOR069W, strain VPS5, stronger effect = lower value 0.999 | S. cerevisiae deletion strains, locus YOR070C, strain gyp1, stronger effect = lower value 0.991 | S. cerevisiae deletion strains, locus YOR080W, strain dia2, stronger effect = lower value 0.981 | S. cerevisiae deletion strains, locus YOR083W, strain WHI5, stronger effect = lower value 0.989 | S. cerevisiae deletion strains, locus YOR106W, strain vam3, stronger effect = lower value 1.01 | S. cerevisiae deletion strains, locus YOR136W, strain idh2, stronger effect = lower value 1.02 | S. cerevisiae deletion strains, locus YOR144C, strain elg1, stronger effect = lower value 1.01 | S. cerevisiae deletion strains, locus YOR184W, strain ser1, stronger effect = lower value 1.02 | S. cerevisiae deletion strains, locus YOR231W, strain MKK1, stronger effect = lower value 1.03 | S. cerevisiae deletion strains, locus YOR265W, strain rbl2, stronger effect = lower value 1 | S. cerevisiae deletion strains, locus YOR270C, strain vph1, stronger effect = lower value 0.981 | S. cerevisiae deletion strains, locus YOR290C, strain snf2, stronger effect = lower value 0.999 | S. cerevisiae deletion strains, locus YOR316C, strain cot1, stronger effect = lower value 1.01 | S. cerevisiae deletion strains, locus YPL051W, strain arl3, stronger effect = lower value 0.993 | S. cerevisiae deletion strains, locus YPL055C, strain LGE1, stronger effect = lower value 0.992 | S. cerevisiae deletion strains, locus YPL078C, strain atp4, stronger effect = lower value 0.997 | S. cerevisiae deletion strains, locus YPL106C, strain sse1, stronger effect = lower value 0.98 | S. cerevisiae deletion strains, locus YPL240C, strain hsp82, stronger effect = lower value 1 | S. cerevisiae deletion strains, locus YPL241C, strain CIN2, stronger effect = lower value 0.999 | S. cerevisiae deletion strains, locus YPL256C, strain CLN2, stronger effect = lower value 1.01 | S. cerevisiae deletion strains, locus YPR119W, strain clb2, stronger effect = lower value 1.02 | S. cerevisiae deletion strains, locus YPR141C, strain kar3, stronger effect = lower value 1.01 | S. cerevisiae deletion strains, locus YPR163C, strain tif3, stronger effect = lower value 1.02 | S. cerevisiae deletion strains, locus YPR167C, strain met16, stronger effect = lower value 1.01 | S. cerevisiae deletion strains, strain wtn01, stronger effect = lower value 1.01 | S. cerevisiae strains, strain wild type, stronger effect = lower value 0.992

Source: PubChem BioAssay AID1159580 (chemical genetic matrix, 2015)
